Assay results published in PubChem BioAssay.

Test: basal MM1S mitochondrial membrane potential changes, profiling panel, cell-based, JC-1 fluorescence, 24 h, 100 nL compound (AID 1170); also: test concentration not given here
Conditions: higher = more signal
`CC1CC/C=C\[C@H]2OC34C=CCN(c5ccc6ccccc6c5)C(=O)[C@H]3N(CCCCCO)C(=O)[C@@H]4C2C(=O)O1` (stereo not given in full) gave a z-score of 0.401.
With `CN1C(=O)C2C=CC(C(O)C(C)(C)C)N(Nc3ccccc3)C2C1=O` (stereo not given) the z-score was -0.178.
With `Cc1ccc(S[C@]2(C(=O)NCCCN(C)C)CC(=O)N(Cc3ccccc3)[C@@H]2c2ccc(CO)cc2)cc1` the z-score was 0.706.
With `O=C1O[C@H](c2ccccc2)[C@H](c2ccccc2)N2[C@H]1[C@@H](C(=O)NC[C@H](O)c1ccccc1)[C@]1(C(=O)Nc3ccc(C#CC4=CCCCC4)cc31)[C@H]2c1ccc(O)cc1` the z-score was -0.544.
Work on `O=C(CS)NCCCCCNC(=O)[C@H]1C[C@H]2C(=O)N[C@@H](Cc3ccccc3)C(=O)N2[C@H]1c1cccc(OCCO)c1` yielded a z-score of -0.256.
For `CCCC[C@H]1OB(O)C[C@H]2C1=C(COc1ccccc1)C[C@H]1C(=O)N(Cc3ccccc3)C(=O)[C@H]12`, the z-score was -0.446.
In the case of `O=c1cccc(-c2cccc3ccccc23)o1`, the z-score is reported as -1.07.
`CCCCCN1CC=CC23O[C@@H]4C=CCCOC(=O)C4[C@H]2C(=O)N(CCCO)[C@@H]3C1=O` (stereo not given in full) gave a z-score of 0.00824.
Compound `CS(=O)(=O)CCOC(=O)C1=CC(c2ccc(CO)cc2)=CC(c2cccs2)N(Cc2cccc(OC(F)(F)F)c2)C=C1C(=O)OCCS(C)(=O)=O` (stereo not given) has a z-score of -1.28.
In the case of `C#C[C@H](O[Si](C#CCCCCCC)(C(C)C)C(C)C)c1ccccc1`, the z-score is reported as -0.772.
Compound `COc1ccc([Si](C)(C)[C@@H]2[C@@H](CCO)O[C@]3(C(=O)N(Cc4ccccc4)c4ccc(N(C=O)c5ccccc5)cc43)[C@H]2C)cc1` has a z-score of -1.56.
`C=C(COC)C(=O)CC[C@H](OC(=O)c1cccnc1)c1ccccc1OCCO` gave a z-score of -2.25.
In the case of `C=CCC(OC(C)=O)[C@@H]1[C@@H](N(Cc2cc3ccccc3o2)C(=O)c2ccc(C)cc2)c2cc(OCCCO)ccc2N1C(=O)c1ccc(-c2ccccc2)cc1` (stereo not given in full), the z-score is reported as -0.763.
With `NC(=O)[C@]1(Cc2ccccc2)N=C(c2ccc(OCCCO)cc2)O[C@@H]1c1ccccc1` the z-score was 1.18.
In the case of `[N-]=[N+]=NCc1ccccc1C[C@]1(C(=O)NCCN2CCOCC2)N=C(c2ccc(OCCCO)cc2)O[C@H]1c1ccccc1CN=[N+]=[N-]`, the z-score is reported as -1.65.
`CCOC(=O)C1=CC[C@@H](c2cccc(Cl)c2)N(S(=O)(=O)c2ccc(C)cc2)[C@H]1c1ccc(C#N)cc1` gave a z-score of -1.29.
Compound `O=c1cccc(-c2ccccc2)o1` has a z-score of -0.435.
Work on `CC(=O)NCCCC[C@@H]1NC(=O)[C@@H]2C[C@H](C(=O)NCc3ccc(F)cc3)[C@H](c3ccc(O)cc3)N2C1=O` yielded a z-score of 0.28.
With `O=C1OCCC=C[C@H]2OC34C=CCN(c5ccc6ccccc6c5)C(=O)[C@H]3N(CCCCCCO)C(=O)[C@@H]4C12` (stereo not given in full) the z-score was -0.456.
`O=C1OCCC/C=C\[C@H]2OC34C=CCN(Cn5nnc6ccccc65)C(=O)[C@H]3N(CCCO)C(=O)[C@@H]4C12` (stereo not given in full) gave a z-score of -0.73.
Compound `CC(C)OC(=O)C1=CCC(c2cccc(Cl)c2)O1` (stereo not given) has a z-score of -1.99.
For `O=C1[C@H]2C=C(Br)[C@H](C[C@@H]2OCCOCCO)[C@@]12CO2`, the z-score was -0.137.
With `O=c1cccc(-c2ccc3ccccc3c2)o1` the z-score was -0.288.
With `CCCCCCCCCCC(O)C1C=CC2C(=O)N(c3ccccc3)C(=O)C2N1Nc1ccc([N+](=O)[O-])cc1` (stereo not given) the z-score was -1.66.
Work on `CN1C(=O)C2C=CC(C(O)c3ccccc3)N(NC(=O)OC(C)(C)C)C2C1=O` (stereo not given) yielded a z-score of 0.32.
Compound `CN(C)CCCC[C@@H]1NC(=O)[C@@H]2C[C@H](C(=O)NCCCCCCN)[C@H](c3ccc(O)cc3)N2C1=O` has a z-score of 0.213.
`CCOC(=O)C[C@H]1[C@H](OC(=O)c2cc3ccccc3oc2=O)[C@@H](NC(=O)c2ccc3ccccc3c2)c2cc(OCCCO)ccc2N1C(=O)c1ccccc1` showed a z-score of 0.755.
Work on `COc1ccc([Si](C)(C)[C@@H]2[C@@H](CCO)O[C@]3(C(=O)N(Cc4ccc(N5C(=O)c6cccc7cccc5c67)cc4)c4ccccc43)[C@H]2C)cc1` yielded a z-score of -1.15.
`O=C(NCC(O)CO)[C@@]1(Cc2ccccc2)COC(c2ccc(OCCCO)cc2)=N1` (stereo not given in full) showed a z-score of -0.89.
`CC(C)(C)OC(=O)CC[C@]1(C(=O)NCC(O)CO)N=C(c2ccc(OCCCO)cc2)O[C@H]1c1ccccc1CN=[N+]=[N-]` (stereo not given in full) showed a z-score of 0.649.
`C=C(/C(=C/C[C@@H](OC(C)=O)c1ccc(CO)o1)c1cnc2ccccc2c1)C(C)C` showed a z-score of 0.335.
`O=C1O[C@H](c2ccccc2)[C@H](c2ccccc2)N2[C@H]1[C@@H](C(=O)NC[C@H](O)c1ccccc1)[C@]1(C(=O)Nc3ccc(C#CC4(O)CCCCCC4)cc31)[C@H]2c1ccccc1OCCO` showed a z-score of -2.01.
`O=C1C[C@@](C(=O)O)(c2ccc([N+](=O)[O-])cc2)[C@@H](c2ccc(CO)cc2I)N1C1CCCCC1` gave a z-score of -1.86.
Compound `COc1ccc(CCNC(=O)[C@@]2(C)c3ccccc3C(=O)N(Cc3ccccc3)[C@H]2c2ccc(CO)cc2)cc1` has a z-score of -0.986.
`CC1CC/C=C\[C@H]2OC34C=CCN(Cn5nnc6ccccc65)C(=O)[C@H]3N(CCCO)C(=O)[C@@H]4C2C(=O)O1` (stereo not given in full) gave a z-score of 0.638.
